{"source": "PubChem BioAssay AID485297", "about": "(National Center for Advancing Translational Sciences (NCATS), 2010)", "note": "In all, about 320,000 compounds went through this assay and about 9,100 (2.8%) were called active. Where a call stands in place of a potency, no number is given. Another 3% or so got no clear call; they are omitted. This is one part of a sample in which actives are shown more often than they occur. Calls follow the shape of the dose curve; as a rule, active = well fitted activation curve with a large enough effect; inconclusive = small, poorly fitted or top-dose-only effect; inactive = no such curve, though single readings can be large or run the other way. Potency is read from the fitted curve at half-maximal effect.", "data": [{"experiment": "qHTS Assay for Rab9 Promoter Activators; also: nearly all actives have a fitted effect of over 60% in size", "details": "Huh7 Rab9 promoter-luciferase reporter, luminescence, 24 h; series mostly up to 9.22 µM", "summary_of_the_method": "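Measured in stably transfected Huh7 cells bearing a Rab9 promoter–luciferase construct: 24 h compound treatment at 37 °C, followed by luminescence detection.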", "values": [{"smiles": "O=C(CSc1nc2ccccc2[nH]1)Nc1nc(-c2ccccc2)c(-c2ccccc2)o1", "Potency": "inactive"}, {"smiles": "COc1cc2c(cc1OC)CC1(CCCCC1)N=C2", "Potency": "inactive"}, {"smiles": "CC1(C(=O)OCC(=O)Nc2ncc(Cl)cc2Cl)CC1(Cl)Cl", "note": "(stereo unspecified)", "Potency": "inactive"}, {"smiles": "Cn1c(CN2CCOCC2)nc2cc(NC(=O)c3ccc(Cl)cc3)ccc21", "Potency": "inactive"}, {"smiles": "Nc1ncc(-c2cc3ccccc3oc2=O)s1", "Potency": "1120 nM (active)"}, {"smiles": "COc1ccccc1S(=O)(=O)NCc1ccc(C(=O)N(C)Cc2ccc(F)cc2)cc1", "Potency": "inactive"}, {"smiles": "Cc1ccc(C(=O)Cc2nnc(C)s2)cc1", "Potency": "2820 nM (active)"}, {"smiles": "Cc1ccc(NC(=O)Cn2nnc(C(=O)NCc3ccco3)c2N)c(C)c1", "Potency": "inactive"}, {"smiles": "O=C(Nc1ccc(NC(=O)c2ccco2)c(Cl)c1)c1cccc([N+](=O)[O-])c1", "Potency": "inactive"}, {"smiles": "Fc1ccccc1/C=N/n1c(-c2cccnc2)n[nH]c1=S", "Potency": "inactive"}, {"smiles": "CCOCc1c(C(=O)N2CCN(Cc3ccc(Br)s3)CC2)oc2ccccc12", "Potency": "inactive"}, {"smiles": "O=C(Nc1cccnc1)c1noc2c1CCCCC2", "Potency": "1580 nM (active)"}, {"smiles": "Cc1ccc(-n2nc(C)c(C(=O)O)c2-n2cccc2)cc1", "Potency": "inactive"}, {"smiles": "Cc1ccccc1Nc1nc(-c2cccnc2)cs1", "Potency": "2000 nM (active)"}, {"smiles": "Cc1ccc(S(=O)(=O)Nc2nc3ccccc3s2)cc1[N+](=O)[O-]", "Potency": "inactive"}, {"smiles": "O=C(Cn1cc(C(=O)c2cccs2)c2ccccc21)NCc1cccs1", "Potency": "inactive"}, {"smiles": "O=C(NNc1ccccn1)c1ccc(Cl)nc1", "Potency": "inactive"}, {"smiles": "Cc1ccc(C)c(NC(=O)c2cc(-c3cc(C)cc(C)c3O)n[nH]2)c1", "Potency": "inactive"}, {"smiles": "Cc1c(O)c(C)c2c(c1O)C(=O)C[C@@H](c1ccccc1)O2", "Potency": "inactive"}, {"smiles": "Cc1ccccc1-c1cc(C(=O)NCC2CC2)n(CC2CC(c3cccnc3)=NO2)n1", "note": "(stereo unspecified)", "Potency": "inactive"}, {"smiles": "Cc1csc2nc(COC(=O)c3cccc(N(C)C)c3)cc(=O)n12", "Potency": "2820 nM (active)"}, {"smiles": "O=C(NCC1CCC(C(=O)O)CC1)OCc1ccccc1", "note": "(stereo unspecified)", "Potency": "inactive"}, {"smiles": "Cc1cc(NC(=O)CCC(=O)N(CC(=O)NCC2CCCO2)c2ccccc2)no1", "note": "(stereo unspecified)", "Potency": "inactive"}, {"smiles": "O=C(c1ccc(Cl)nc1)N1CCN(S(=O)(=O)c2ccc3c(c2)OCCO3)CC1", "Potency": "inactive"}, {"smiles": "C[C@@H]1NC(=O)[C@@]2(C)[C@@H](c3ccccc3)[C@H]3COc4ccccc4[C@@H]3N2C1=O", "Potency": "inactive"}, {"smiles": "Fc1ccc2nc(N3CCCCC3)sc2c1", "Potency": "891 nM (active)"}, {"smiles": "COc1cc(F)c(C2=CC(=O)CC(C)(C)C2)cc1F", "Potency": "inactive"}, {"smiles": "Cc1ncc(CC(=O)n2cc(C(=O)c3cc(Cl)ccc3O)cn2)s1", "Potency": "inactive"}, {"smiles": "CCC1=NN2C(=N)/C(=C/c3cc(C)n(-c4ccccc4)c3C)C(=O)N=C2S1", "Potency": "inactive"}, {"smiles": "O=C(CN1CCCSc2ccccc21)N1CCN(S(=O)(=O)c2cccc(F)c2)CC1", "Potency": "inactive"}, {"smiles": "COC(=O)c1sc(NC(=O)c2csc3c2CCCC3)nc1C", "Potency": "3980 nM (active)"}, {"smiles": "COc1ccc(-c2noc(-c3cccc(OC)c3OC)n2)cc1OC", "Potency": "2240 nM (active)"}, {"smiles": "COc1ccc(Cl)cc1C(=O)OCC(=O)NCc1cccs1", "Potency": "inactive"}, {"smiles": "CN(C)c1nc(-c2cccnc2)nc(-c2ccc(Cl)cc2)c1C#N", "Potency": "inactive"}, {"smiles": "CCOC(=O)c1ccc(NC2Nc3cc(C)nn3S2)cc1", "note": "(stereo unspecified)", "Potency": "inactive"}, {"smiles": "O=C(CSc1nnc(Nc2ccccc2F)s1)NC1CCCC1", "Potency": "inactive"}, {"smiles": "Cc1ccc(NC(=O)CCN2C(=O)c3ccccc3C2=O)cc1C", "Potency": "inactive"}, {"smiles": "CC(C)(C)NC(=O)CSC(=Nc1ccccc1F)NC#N", "Potency": "3980 nM (active)"}, {"smiles": "COc1ccc(/C=C2\\SC(=O)N(CCC(=O)NCCCn3ccnc3)C2=O)cc1", "Potency": "inactive"}, {"smiles": "O=C1/C(=C/c2ccc3c(c2)OCO3)CCC/C1=C\\c1ccc2c(c1)OCO2", "Potency": "inactive"}, {"smiles": "C[C@H](NC(=O)c1ccccc1Cl)C(=O)OCC(=O)N1CCN(c2ccccc2)CC1", "Potency": "inactive"}, {"smiles": "O=C(O)/C(=C/c1cccnc1)NC(=O)c1ccccc1", "Potency": "inactive"}, {"smiles": "O=C(NC(=S)NC1CCCCC1)c1ccc(Cl)cc1", "Potency": "inactive"}, {"smiles": "Cc1cc(Cl)c2oc(C(=O)N3CCC(O)(c4ccccc4)CC3)c(C)c2c1", "Potency": "inactive"}, {"smiles": "CCS(=O)(=O)Nc1cccc(-c2cc(-c3ccccc3)c3cc(C)ccc3n2)c1", "Potency": "inactive"}, {"smiles": "O=C(Nc1ccc(NC(=O)c2cccs2)cn1)c1ccco1", "Potency": "316 nM (active)"}, {"smiles": "Cc1cccc(C)c1OC(=O)CSc1nnc(-c2ccccc2)o1", "Potency": "inactive"}, {"smiles": "O=S(=O)(NCc1ccccc1Br)c1ccccc1Br", "Potency": "inactive"}, {"smiles": "COc1cc(OC)cc(C(=O)Nc2nnc(SCC(=O)NCC3CCCO3)s2)c1", "note": "(stereo unspecified)", "Potency": "inactive"}, {"smiles": "Brc1ccc2nc(N3CCCC3)sc2c1", "Potency": "1410 nM (active)"}, {"smiles": "CCOc1ccc(N/C=C/C(=O)c2cc(OC)c(OC)c(OC)c2)cc1", "Potency": "inactive"}, {"smiles": "C=C(C)CNc1cc(S(=O)(=O)N2CCOCC2)ccc1Oc1ccccc1", "Potency": "inactive"}, {"smiles": "O=C(Nc1nc(-c2cccnc2)cs1)c1ccccc1F", "Potency": "3550 nM (active)"}, {"smiles": "CCCCN(C(=O)C1CCC1)c1c(N)n(Cc2ccccc2)c(=O)[nH]c1=O", "Potency": "inactive"}, {"smiles": "Cc1ccnc(NC(=O)c2ccco2)n1", "Potency": "inactive"}, {"smiles": "COc1ccc(Nc2ncc(F)c(N3CCOCC3)n2)cc1", "Potency": "891 nM (active)"}, {"smiles": "COc1ccccc1C(=O)NCC(=O)NCCSc1ccc(Br)cc1", "Potency": "inactive"}, {"smiles": "CCN(CC(=O)NCc1cccs1)C(=O)/C=C/c1ccc(C)cc1", "Potency": "inactive"}, {"smiles": "COc1ccc2ccn(C)c2c1", "Potency": "inactive"}, {"smiles": "Cc1ccccc1N1CCN(C2CCCN(C(=O)c3cn4c(C)cccc4n3)C2)CC1", "note": "(stereo unspecified)", "Potency": "inactive"}, {"smiles": "C/C(=N\\Nc1nc(Nc2ccccc2)nc(N2CCOCC2)n1)c1cccs1", "Potency": "inactive"}, {"smiles": "Cc1ccc2c(N)c(C(=O)c3ccccc3)sc2n1", "Potency": "3160 nM (active)"}, {"smiles": "Cc1nc(SCC(=O)NC2CCCCC2C)c(C#N)c(C)c1C", "note": "(stereo unspecified)", "Potency": "inactive"}, {"smiles": "Cc1cccc(-c2oc3ccc(-c4ccc5c(c4)OCO5)cc3c2C#Cc2cncn2C)c1", "Potency": "inactive"}, {"smiles": "COC(=O)Cn1cc(C(=O)c2cccs2)c2ccccc21", "Potency": "inactive"}, {"smiles": "Cc1cc(C)nc(Nc2n[nH]c(-c3ccccc3N)n2)n1", "Potency": "501 nM (active)"}, {"smiles": "O=C(Nc1ccccc1)c1ccccc1NC(=O)C(F)(F)F", "Potency": "inactive"}, {"smiles": "O=C(/C=C/c1ccc(Cl)cc1)Nc1ccc(S(=O)(=O)Nc2ncccn2)cc1", "Potency": "inactive"}, {"smiles": "CCc1ccc(OCC(=O)OCC(=O)c2c(N)n(C)c(=O)n(C)c2=O)cc1", "Potency": "inactive"}, {"smiles": "Oc1c(Br)cccc1/C=N/Nc1c(F)c(F)c(F)c(F)c1F", "Potency": "inactive"}, {"smiles": "CC(=O)NC(c1cccs1)c1cc(Br)c2cccnc2c1O", "note": "(stereo unspecified)", "Potency": "inactive"}]}]}
